HPGD block = HPGD (human) dehydrogenase inhibition. P15428. purified HPGD, NADH fluorescence kinetic, PGE2 substrate. Potency, µM, without a hit: at the highest dose activity change, negative = inhibition, most hits filed as inhibitors. actives 4.3% (n = 150,000). AID 894; active = well fitted inhibition curve with a large enough effect, not every such curve was filed as active; inconclusive = small, poorly fitted or top-dose-only effect, or another doubt; inactive = no such curve, though single readings can be large or run the other way; note: potency is the fitted concentration of half-maximal effect
Target sequence (P15428 whole entry, looked up): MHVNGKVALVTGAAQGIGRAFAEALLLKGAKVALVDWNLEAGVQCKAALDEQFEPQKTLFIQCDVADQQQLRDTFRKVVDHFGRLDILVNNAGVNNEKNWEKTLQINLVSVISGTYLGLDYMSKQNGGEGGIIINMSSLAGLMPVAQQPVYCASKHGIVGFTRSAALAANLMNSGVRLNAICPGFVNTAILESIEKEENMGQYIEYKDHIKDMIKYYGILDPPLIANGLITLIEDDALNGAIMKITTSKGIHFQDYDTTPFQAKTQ
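NADH formation kinetics: reaction with 30 uM PGE2 and 1 mM NAD+ (final), 20 nM enzyme, Tris-HCl pH 8 with Tween 20, after 15 min compound preincubation at room temperature. Fluorescence change, last versus first of five reads.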
15-hLO-2 inh = 15-hLO-2 (ALOX15B) enzyme inhibition; purified 15hLO-2, xylenol orange hydroperoxide absorbance; actives 0.56% (n = 110,000); O15296; Potency, µM (titrated, usually from 57.1 µM), for the others: at the highest dose activity change, negative = inhibition, actives largely listed as inhibitors; note: potency is the fitted concentration of half-maximal effect; nearly all actives have a fitted effect of over 60% in size
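Purified human 15hLO-2 (50 nM) preincubated 15 min with compound, then 45 uM arachidonic acid for 90 min at RT in 25 mM Hepes pH 7.5, 0.01% Triton X-100. Hydroperoxide detected by Fe-xylenol orange; 573/405 nm absorbance ratio.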
ALOX12 inhib = 12-hLO (ALOX12) enzyme inhibition | P18054 | purified 12-hLO, xylenol orange hydroperoxide absorbance | Potency, µM (titrated, usually from 57.1 µM), inactives show at the top dose activity change, negative = inhibition, usual class: inhibitors | actives 0.12% (n = 150,000) | AID 1452; note: potency is the fitted concentration of half-maximal effect; nearly all actives have a fitted effect of over 55% in size
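Hydroperoxide formation by human 12-lipoxygenase from 40 uM arachidonic acid was followed colorimetrically via ferric-xylenol orange complex, using the 573/405 nm absorbance ratio. Enzyme concentration was 150 nM, with 30 min reaction at room temperature.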
IMPase cell inh = membrane-permeable compound that blocks inositol monophosphatase; P97697; CHO-M1 cells, IP1 accumulation, HTRF TR-FRET ratio; inhibition (IP1 accumulation), % at 46.1 µM; 120,000 tested, under 10 active; active = well fitted curve in the direction sought with a large enough effect in the signal ratio, not every such curve was filed as active; inconclusive = small, poorly fitted or top-dose-only effect, or a change in a side signal; inactive = no such curve, though single readings can be large or run the other way; the % refers to the signal ratio;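 note: cells stimulated with carbachol in lithium chloride buffer; plate controls were DMSO basal wells for no effect and reference inhibitor wells for full effect; higher means more IMPase inhibition seen as more IP1 and lower FRET ratio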
Target sequence (P97697 whole entry, looked up): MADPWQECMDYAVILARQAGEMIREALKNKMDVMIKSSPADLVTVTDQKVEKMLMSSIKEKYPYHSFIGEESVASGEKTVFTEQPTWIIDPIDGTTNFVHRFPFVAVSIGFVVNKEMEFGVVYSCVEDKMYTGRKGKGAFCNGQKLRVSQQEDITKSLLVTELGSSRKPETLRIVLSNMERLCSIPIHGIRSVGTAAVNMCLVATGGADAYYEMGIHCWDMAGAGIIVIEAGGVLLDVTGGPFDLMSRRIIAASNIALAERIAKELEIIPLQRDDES
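Carbachol-driven Gq signalling in CHO-M1 cells (2000/well) generates IP1. Compounds that block IMPase raise IP1 and so reduce the FRET signal from Eu-anti-IP1 and d2-IP1 after a 10 min room-temperature lysis.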
IMPase Li cell = IMPase inhibition in cells with lithium potentiation | CHO-M1 cells, IP1 TR-FRET (IP-One), carbachol + lithium | Potency, µM (top dose mostly 59.4 µM), without a hit: at the highest dose activity, negative = IMPase inhibition, usual class: inhibitors | actives 0.35% (n = 210,000);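 note: IP1 builds up when IMPase is blocked and the TR-FRET signal falls; potency is the fitted concentration of half-maximal effect; plate controls were basal vehicle for no effect and high inhibitor control for full effect; nearly all actives have a fitted effect of over 50% in size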
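Readout is a homogeneous TR-FRET IP1 immunoassay (Ex 320, Em 665 and 620), where raised cytosolic IP1 lowers signal. Cells were CHO-M1 treated 30 min at 37C with test compounds plus a little lithium; AC50 values came from Hill-equation fitting.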
PNC assembly inh = inhibitors of perinucleolar compartment assembly. activity change (PNC), negative = inhibition, % at 10 µM. actives 3.1% (n = 140,000). AID 2417. PC3M PTB-GFP, PNC prevalence imaging, 16 h; hits give low values;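 active = readout at or below -70, meaning at least 70% loss of cells showing the perinucleolar compartment, a nuclear body marking cancer cells; inconclusive = readout between -30 and a set limit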;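 note: plate controls were DMSO wells for no effect and camptothecin positive control wells for full effect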
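Read-out is percentage of cells bearing a perinucleolar compartment, from automated 20x imaging of fixed, Hoechst-stained PC3M PTB-GFP cells. Cells were seeded 4 h, then exposed 16 h to compound (23 nl of library stock) in duplicate plates.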
* hit, by the source's call; ? = inconclusive; . = no result given; [ ] = remark or other dose. The list is not random: actives were taken first. Their share in the collection is about 5.4%. Unless noted, calls come from the whole dose curve; as a rule, active = well fitted curve in the direction sought with a large enough effect; inconclusive = small, poorly fitted or top-dose-only effect, or another doubt; inactive = no such curve, though single readings can be large; an effect the other way counts as inactive or inconclusive. Unless noted, % is set by controls: 0 for no effect and ±100 for the full control effect.

SMILES | HPGD block | 15-hLO-2 inh | ALOX12 inhib | IMPase cell inh | IMPase Li cell | PNC assembly inh
COc1ccc(OC)c(N(CC(=O)Nc2cccnc2)S(=O)(=O)c2ccc(OC)c(OC)c2)c1 | 16µM* | -3% | 0% | -6 | 23%[38.3 µM] | -109*
CCN=c1scc(C)n1/N=C/c1cc(Br)c(O)c(Br)c1 | . | . | . | . | 20% | .
COCCNc1nc(C)nc2c1nc(-c1ccccc1)n2CCN(C)C | ? | 4% | 0% | . | -6% | .
O=C1CCCC2=C1C(c1ccc(Br)cc1)c1c([nH]c(=S)[nH]c1=O)N2 (centres undefined) | 7.1µM* | 32µM* | ? | 2 | 10%[38.3 µM] | -13
CCn1nnnc1-c1ccc(OC)c(S(=O)(=O)NCc2ccccc2)c1 | 20µM* | 1% | 13% | 6 | 39%[38.3 µM] | -4
CC(C)(C)CC(C)(C)c1cc(O)c(O)c(CN2CCCCC2)c1 | -23% | ? | -19%[11.4 µM] | . | -7% | .
Cc1ccc(N2CS(=O)(=O)/C(=C/N(C)C)C2=O)cc1 | -11% | -2% | -1% | 4 | -6%[38.3 µM] | -2
Cc1ccc(/C=N/Nc2cccc3cccnc23)c(O)c1 | . | ? | ? | 5 | . | 22
CN1CCN(/C=N/c2sc3c(c2C#N)CCCCC3)CC1 | -16% | 26% | -1% | -11 | -9%[38.3 µM] | 16
CC(=O)Nc1ccc(S(=O)(=O)NCC(=O)OCC(=O)N2CCCc3ccccc32)cc1 | 0% | . | -3% | . | 0% | -100*
Cc1ccc(CNC(=O)C(C)OC(=O)c2ccco2)cc1 (centres undefined) | -13% | -14% | -1% | -2 | 2%[38.3 µM] | ?
COC(=O)c1sccc1N/N=C/c1cccc(OC)c1O | -22% | . | 3% | . | -5% | -116*
CCc1cc2ccccc2nc1SCC(=O)Nc1cc(C)on1 | -28% | -4% | -2% | -10 | 10µM* | 14
COCCn1nnnc1CN1CCSCC1 | . | . | . | . | 5% | .
O=C(Nc1ccc(NC(=O)c2ccccc2Cl)nc1)c1ccncc1 | . | . | . | . | 0% | .
CC(=O)N1CCN(c2ccc(NCc3ccc4c(c3)OCO4)cc2)CC1 | -14% | 13µM* | ? | 16 | 40%[38.3 µM] | 18
O=C(CN1C(=O)CSc2ccccc21)Nc1ccc2c(c1)OCCO2 | -11% | -12% | -2% | -1 | -6%[38.3 µM] | ?
Cc1cc(C)c2nc(N3CCN(C)CC3)c(C#N)cc2c1 | ? | 36% | -3% | -20 | 28µM* | ?
CCCc1nnc(NC(=O)c2c(O)c3c([nH]c2=O)CCCC3)s1 | -11% | 4% | 0% | -2 | -12%[38.3 µM] | -114*
CCc1cc(SC#N)cc(C)c1NC(=O)CCl | 16µM* | . | 1% | . | 22% | 29
CCCCCCCCCCCCC/C=C/[C@@H](O)[C@H](COP(=O)([O-])OCC[N+](C)(C)C)NC(=O)CCCCCCCCCCCCCCCCC | -1% | . | 0% | . | -6% | .
CCc1ccc(C2=NN(S(C)(=O)=O)C(c3cccs3)C2)cc1 (centres undefined) | -30% | -5% | -11% | 4 | 5%[38.3 µM] | -100*
CC(Sc1nc(-c2ccccc2)cc(C(F)(F)F)n1)C(=O)Nc1sc2c(c1C#N)CCC2 (centres undefined) | -22% | -17% | -13% | 9 | -17%[38.3 µM] | -20
COc1cccc2oc(-c3ccccc3)cc(=O)c12 | ? | -8% | 0% | 3 | 17% | .
CCOC(=O)N1CCN(C(=O)CS(=O)Cc2nc(-c3cccc(C)c3)oc2C)CC1 (centres undefined) | -4% | 2% | 2% | -8 | 5%[38.3 µM] | -28
SMILES | HPGD block | 15-hLO-2 inh | ALOX12 inhib | IMPase cell inh | IMPase Li cell | PNC assembly inh
COc1ccccc1CNC(=O)c1ccoc1C | -22% | 5% | 1% | -6 | -4%[38.3 µM] | 22
COc1ccc(Oc2nccc(-c3ccc(F)cc3)c2C#N)cc1 | -29% | -9% | -4% | ? | 28µM* | -15
N#C/C(=C/c1ccc(N2CCOCC2)o1)c1ccc(Cl)cc1 | ? | 10µM* | ? | 4 | 44%[38.3 µM] | ?
N#C/C(=C/c1ccc(N2CCCC2)c([N+](=O)[O-])c1)c1nc2ccccc2[nH]1 | -17% | -16% | 0% | 6 | 22%[38.3 µM] | 55
CCOC(=O)c1ccc(NC(=O)CSc2nnc(CNc3ccc(C)cc3)n2C)cc1 | -12% | . | -6% | 6 | 2% | -100*
CCN=c1scc(C)n1/N=C/c1ccc(O)c(O)c1O | 7.1µM* | ? | -29% | ? | 53%[38.3 µM] | 121
CC1=CC(C#N)(C#N)C(C#N)(C#N)C(c2ccccc2)N1 (centres undefined) | ? | -3% | -7% | 9 | 7%[38.3 µM] | 7
Cc1nc(NCc2ccccc2)c2nc(-c3ccccc3)n(C(C)CN(C)C)c2n1 (centres undefined) | -22% | 45% | -5% | . | -5% | .
CCN(CC)C(=O)c1sc2[nH]c(=S)n(-c3ccccc3)c(=O)c2c1C | 28µM* | ? | 0% | -11 | ? | 88
O=S(=O)(c1ccc(-c2csc(-c3cccnc3)n2)cc1)N1CCCCC1 | 28µM* | . | -6% | ? | 5% | -23
O=C(O)c1cccnc1SC1CC(=O)N(Cc2ccccc2)C1=O (centres undefined) | -3% | -4% | 13% | 7 | 31%[38.3 µM] | 23
COC(=O)C1=C(C)NC(C)=C(C(=O)OCCCN2CCC(c3ccccc3)(c3ccccc3)CC2)[C@H]1c1cccc([N+](=O)[O-])c1 | -4% | 50% | -5% | 6 | 16% | .
c1ccc(Cc2nnc3sc(-c4ccc5c(c4)OCCO5)nn23)cc1 | ? | -25% | 4% | 4 | 20%[38.3 µM] | 36
Cc1c(C(=O)N2CCN(c3ccccn3)CC2)oc2ccccc12 | -21% | 10% | -12% | 1 | 37%[38.3 µM] | 37
COc1ccc(C(=O)N2CCC[C@@]3(CCN(Cc4ccc(C#N)cc4)C3)C2)cc1 | 16µM* | 8% | -1% | . | 5% | .
Cc1[nH]nc2c1C(c1cccnc1)N(c1ccc(Br)cc1)C2=O (centres undefined) | -12% | . | 18% | -3 | 13% | -83*
CC1=C(C(=O)OCc2ccc(C)cc2)C(c2cccc(F)c2F)CC(=O)N1 (centres undefined) | . | . | . | -6 | . | .
Cn1c(C(=O)N2CCN(Cc3ccccc3)CC2)cc2c(=O)n(C)c3ccccc3c21 | 16µM* | 9% | 4% | 5 | 17%[38.3 µM] | 33
Cc1ccc(NC(=O)CSc2nc(-c3ccco3)cc(C(F)(F)F)n2)cc1 | . | . | . | -5 | . | .
O=C(O)COc1ccc2c(-c3ccccc3)cc(=O)oc2c1 | 18µM* | -4% | 5% | 6 | 18%[38.3 µM] | ?
Cc1ccc(-c2nnc(Nc3cccc(Cl)c3)c3ccccc23)cc1S(=O)(=O)NCC1CCCO1 (centres undefined) | . | . | . | 4 | . | .
O=C(NC1CCN(C(=O)N2c3ccccc3Sc3ccccc32)CC1)c1ccccc1F | -10% | 16µM* | ? | -1 | 4%[38.3 µM] | -9
C=CCOC(=O)N[C@H](/C(C(=O)OC)=C(\C)NCc1ccccc1)c1ccc2c(c1)OCO2 | -8% | . | . | . | 16% | .

Compound activity: PubChem, National Center for Advancing Translational Sciences (NCATS)
